{"source": "PubChem BioAssay AID504621", "about": "(Broad Institute, 2011)", "note": "Out of some 310,000 compounds screened, about 970 (0.31%) were called active. The sample holds actives, similar compounds and a random draw of the others, so the mix is not that of the screen. A number with no mark means an inactive call.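 Rule for the calls: active = every replicate shows inhibition above about 80%, whatever the replicate mean (limit read from the data); inconclusive = mean inhibition reaches the set limit but some replicate falls short; inactive = the rest.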"}
{"test": "growth inhibition of PfHsp90-expressing yeast, primary screen, antimalarial PfHsp90 inhibitor project, S. cerevisiae, BacTiter-Glo luminescence, single point, set 2 (AID 504621);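 note: yeast relying on Plasmodium falciparum Hsp90 in place of its own; 0% = DMSO neutral controls and 100% = 20 µM radicicol positive controls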", "settings": "BacTiter-Glo ATP, 48 h, at 9.4 µM, hits give high values, yeast lacking PDR1 and PDR3 efflux regulators"}
{"smiles": "CSc1nnc(NC(=O)c2nc(S(=O)(=O)Cc3ccc(C)cc3)ncc2Cl)s1", "inhibition": "11.8%"}
{"smiles": "COc1ccc(CCN2CC(C(=O)OCC(=O)NCc3ccccc3Cl)CC2=O)cc1OC", "note": "(stereo not given)", "inhibition": "-2.54%"}
{"smiles": "CN(C)S(=O)(=O)Oc1ccccc1C(=O)Nc1ccccc1Cl", "inhibition": "15.5%"}
{"smiles": "CC(=O)N(C1=C(Cl)C(=O)c2ccccc2C1=O)c1ccc(C(=O)O)cc1", "inhibition": "13.4%"}
{"smiles": "Oc1c(CN2CCN(c3ccc(F)cc3)CC2)cc(Cl)c2cccnc12", "inhibition": "136% (active)"}
{"smiles": "CC[C@@H]1Cc2cc(O)ccc2C2=C1c1ccc(O)cc1C[C@H]2CC", "inhibition": "108% (active)"}
{"smiles": "CC(=O)Nc1ccc(S(=O)(=O)Nc2ccc(N3CCCCC3)cc2)cc1", "inhibition": "26.6%"}
{"smiles": "CCC(=O)/C(=C(/O)c1ccccc1)c1nc2ccccc2[nH]1", "inhibition": "-12.2%"}
{"smiles": "O=C(C[C@H]1C/C=C\\C[C@@H](NC(=O)OCC2c3ccccc3-c3ccccc32)C(=O)O[C@@H](c2ccccc2)CNC1=O)N[C@H](CO)Cc1ccccc1", "inhibition": "-13.9%"}
{"smiles": "O=C(Nc1ccccc1)c1ccco1", "inhibition": "1.65%"}
{"smiles": "O=C(Nc1c(Br)cc2c(c1Br)Cc1cc([N+](=O)[O-])ccc1-2)C(Cl)Cl", "inhibition": "-28.5%"}
{"smiles": "COc1ccc(C(=O)N(C)Cc2ccc(OC)c(OC)c2OC)cc1S(=O)(=O)N1CCOCC1", "inhibition": "5.5%"}
{"smiles": "CC(C)OC(=O)c1ccc(NCc2cc(O)ccc2O)cc1Cl", "inhibition": "121% (active)"}
{"smiles": "O=C(CNC(=O)c1cc(S(=O)(=O)N2CCOCC2)ccc1N1CCCC1)Nc1ccc(F)c(F)c1", "inhibition": "-6.44%"}
{"smiles": "CC1(C)C2CCC1(C)C(OC(=O)c1ccc(O)cc1)C2", "note": "(stereo not given)", "inhibition": "11.7%"}
{"smiles": "COc1ccc2c(c1)c(=Cc1ccc(N(C)C)cc1)c1cc(-c3ccccc3)[n+](C)n12", "inhibition": "114% (active)"}
{"smiles": "COc1cccc2oc(CCc3ccccc3)cc(=O)c12", "inhibition": "8.03%"}
{"smiles": "CCS(=O)(=O)Nc1cccc(-c2cc(-c3ccccc3)c3cc(C)ccc3n2)c1", "inhibition": "102% (active)"}
{"smiles": "CCN1C[C@@H]2[C@@H]3C(=O)N(C)C(=O)[C@@H]3[C@](C)(C1=O)N2C(=O)c1ccccc1", "inhibition": "-20.8%"}
{"smiles": "CCc1ccc(C(=O)C(C)OC(=O)CN2C(=O)NC3(CCCC3)C2=O)cc1", "note": "(stereo not given)", "inhibition": "-1.32%"}
